Assay [1] in a line: AP1 Signaling Pathway (AID 357; active = well fitted curve in either direction with a large enough effect, not every such curve was filed as active;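 also: ME-180 reporter cells stimulated with EGF at its EC50 level; % is scaled to controls: 0 for no effect and ±100 for the full control effect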). The procedure, abridged:
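In this screen, ME-180 cells in Opti-MEM with 0.5% dialyzed FBS received EC50 EGF and compound titrations for 5 h. AP-1 reporter beta-lactamase was detected via CCF4 ratio, giving AC50 for positive and negative modulators.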

The target of assay [2] is Cytochrome P450 1A2 (Homo sapiens) (UniProt P05177). Description: p450-cyp1a2 (AID 410; calls by dose curve;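 also: -100% = full effect of reference inhibitor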). A digest of the protocol:
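Luminescent readout of luciferin formed from Luciferin-ME by human CYP1A2; data normalized against complete inhibition by 57 uM furafylline. Enzyme 20nM, substrate 100uM at Km, 100mM KPO4 buffer, 60 min reaction at room temperature.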

Assay [3] can be described thus: NFAT Signaling Pathway (AID 444; active = well fitted curve in either direction with a large enough effect, not every such curve was filed as active;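 also: carbachol stimulus at about its EC50 of 1 µM final; % is scaled to controls: 0 for no effect and ±100 for the full control effect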). Conditions: Jurkat NFAT-bla M1, carbachol, beta-lactamase ratio, 5 h; at 17.2 µM (top of the series) unless noted. The procedure, abridged: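 Jurkat cells carrying an NFAT-driven β-lactamase reporter and co-transfected muscarinic M1 receptor were treated with compound plus carbachol (1 uM final, an EC50 level) for 5 h at 37 °C. CCF4 loading followed for 1 h at RT; 460/530 nm ratio gave %activity.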

Assay [4] can be described thus: Stat Signaling Pathway (AID 446; active = well fitted curve in either direction with a large enough effect, not every such curve was filed as active;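 also: ME-180 cervical cancer cells given 40 pM IL-6 alongside compound; SIE-controlled beta-lactamase reporter measured as 460/530 nm FRET emission ratio; % is scaled to controls: 0 for no effect and ±100 for the full control effect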). The procedure, abridged:
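ME-180 SIE-bla cells; overnight plating; cpd + IL-6 40 pM, 5 h, 37 C; LiveBLAzer 2.5 h RT; 460/530 nm emission ratio. Normalized to 300 pM IL-6 and 125 nM JAK inhibitor controls.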

The target of assay [5] is Glucocorticoid receptor (Homo sapiens) (UniProt P04150). Nature of the assay: GR-GFP Redistribution (AID 450;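 active = compounds whose dose series gives a full or clear partial fitted curve of increased nuclear translocation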; also: potency is read from the fitted curve at half-maximal effect). The note with it: U2OS GR-GFP nuclear translocation, laser cytometry, 2 h.
Glucocorticoid receptor (Homo sapiens), sequence (P04150 whole entry, looked up, the tested form may be a part): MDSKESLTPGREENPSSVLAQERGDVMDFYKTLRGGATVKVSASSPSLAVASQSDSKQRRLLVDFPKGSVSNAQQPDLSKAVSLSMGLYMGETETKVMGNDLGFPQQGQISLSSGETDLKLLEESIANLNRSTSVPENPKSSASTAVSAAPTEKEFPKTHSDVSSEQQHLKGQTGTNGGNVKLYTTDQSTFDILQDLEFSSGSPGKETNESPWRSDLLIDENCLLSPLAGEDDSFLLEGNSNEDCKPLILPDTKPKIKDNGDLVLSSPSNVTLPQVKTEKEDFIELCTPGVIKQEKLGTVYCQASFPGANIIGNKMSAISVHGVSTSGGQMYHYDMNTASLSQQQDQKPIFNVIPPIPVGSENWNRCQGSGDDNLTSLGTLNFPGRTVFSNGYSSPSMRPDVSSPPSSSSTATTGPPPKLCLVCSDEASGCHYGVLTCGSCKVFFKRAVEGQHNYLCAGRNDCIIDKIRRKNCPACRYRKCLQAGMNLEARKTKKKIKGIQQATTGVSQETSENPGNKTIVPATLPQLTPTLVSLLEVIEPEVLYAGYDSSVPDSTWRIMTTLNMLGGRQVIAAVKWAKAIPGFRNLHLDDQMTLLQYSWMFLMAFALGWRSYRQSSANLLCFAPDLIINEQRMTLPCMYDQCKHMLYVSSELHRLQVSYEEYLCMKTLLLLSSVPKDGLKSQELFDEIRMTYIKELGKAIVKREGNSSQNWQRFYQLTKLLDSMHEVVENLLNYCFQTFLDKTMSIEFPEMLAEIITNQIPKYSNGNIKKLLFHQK
Assay [6] shares this target. Description: GR-EFC Redistribution (AID 451; calls by dose curve; also: potency is read from the fitted curve at half-maximal effect). Conditions: CHO-K1 GR-EFC translocation, beta-gal luminescence, 2 h. The procedure, abridged: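 CHO-K1 cells stably expressing nuclear-localized β-gal enzyme acceptor and GR fused C-terminally to the enzyme donor fragment; ligand-driven nuclear translocation restores β-gal by complementation. Compounds titrated up to 46 uM final, 2 h at 37 °C; luminescence read.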

The target of assay [7] is Mitogen-activated protein kinase 10 (Mus musculus) (UniProt Q61831). Description: JNK3 AlphaScreen Assay (AID 530; active = well fitted curve in either direction with a large enough effect, not every such curve was filed as active;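 also: kinase came from lysate of stimulated human HepG2 cells; signal reports phosphorylation of biotinylated GST-cJun 1-79 at Ser73 with 10 µM ATP; % is scaled to controls: 0 for no effect and ±100 for the full control effect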). The procedure, abridged: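 Inhibitors reduce antibody binding to phosphorylated biotin-cJun, lowering AlphaScreen luminescence. Lysates from HepG2 cells pre-activated by IL-1beta plus TNF-alpha supplied JNK3; compounds were titrated.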
For assay [8], the target named is 3',5'-cyclic-AMP phosphodiesterase 4B (Homo sapiens) (UniProt Q07343). Description: qHTS Assay for Inhibitors of PDE-IV (AID 607; active = well fitted activation curve with a large enough effect in the main read-out, with a control signal flat, not every such curve was filed as active; also: % of control where 0% means no effect). The procedure, abridged: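 ACTOne HEK293 cells carry a modified cAMP-gated CNG channel and express endogenous PDE4; plated 1000 cells/well, compounds up to 22.9 uM final. Membrane-potential dye fluorescence (ex 535/em 590) was read; parental cells received 10 uM forskolin + 100 uM RO 20-1724.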
3',5'-cyclic-AMP phosphodiesterase 4B (Homo sapiens), sequence (Q07343 whole entry, looked up): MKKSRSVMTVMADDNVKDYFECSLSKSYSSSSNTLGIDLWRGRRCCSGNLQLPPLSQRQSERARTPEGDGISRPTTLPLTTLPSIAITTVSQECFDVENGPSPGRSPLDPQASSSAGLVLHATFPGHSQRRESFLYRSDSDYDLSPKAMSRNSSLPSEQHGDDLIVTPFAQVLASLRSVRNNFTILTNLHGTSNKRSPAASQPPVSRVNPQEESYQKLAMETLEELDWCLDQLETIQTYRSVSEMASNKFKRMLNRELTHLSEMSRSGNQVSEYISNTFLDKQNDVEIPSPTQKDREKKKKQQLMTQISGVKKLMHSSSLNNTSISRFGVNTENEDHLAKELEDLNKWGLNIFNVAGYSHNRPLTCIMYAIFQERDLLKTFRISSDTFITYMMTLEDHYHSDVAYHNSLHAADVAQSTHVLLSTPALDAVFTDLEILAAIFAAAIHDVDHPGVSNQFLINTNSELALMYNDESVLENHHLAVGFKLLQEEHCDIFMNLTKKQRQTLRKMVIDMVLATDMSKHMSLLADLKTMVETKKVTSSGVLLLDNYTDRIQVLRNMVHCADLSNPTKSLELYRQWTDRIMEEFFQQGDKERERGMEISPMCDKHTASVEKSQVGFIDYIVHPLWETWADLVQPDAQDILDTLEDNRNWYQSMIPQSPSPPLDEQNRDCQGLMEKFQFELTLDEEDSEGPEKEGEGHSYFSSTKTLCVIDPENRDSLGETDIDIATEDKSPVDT

Assay [9] in a line: qHTS Assay for Lipid Storage Modulators (AID 1519; calls by dose curve). Conditions: Drosophila S3 cells, BODIPY lipid droplet/cell ratio, laser cytometry, cells loaded with oleic acid; for activity change, negative = inhibition: at 25.7 µM (top of the series). A digest of the protocol: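 Cells seeded at 5,000 per well were treated with compounds over a concentration series and loaded with oleic acid (400 uM, as added). Lipid droplet fluorescence (488 nm excitation, 500-530 nm channel) was read by laser-scanning cytometry and normalized to 20 uM Triacsin C.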

Assay [10] addresses Ubiquitin carboxyl-terminal hydrolase 1 (Homo sapiens) (UniProt O94782). Description: Inhibitors of USP1/UAF1: Pilot qHTS (AID 504865).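 Also: rhodamine fluorescence freed from ubiquitin-rhodamine substrate followed over time; top concentration of the series differs between compounds; % is scaled to controls: 0 for no effect and ±100 for the full control effect; nearly all actives have a fitted effect of over 35% in size.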 The procedure, abridged:
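Enzyme-free wells gave the negative control, while test wells held 1nM USP1/UAF1 preincubated with compound for 15 min at room temperature. Ub-Rho at 150nM final started the reaction, and fluorescence at 480/540 nm was recorded kinetically.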

Assay [11] concerns the target Luciferin 4-monooxygenase (Photinus pyralis) (UniProt P08659). Description: Biochemical firefly luciferase enzyme assay for NPC (AID 624030).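 Also: purified P. pyralis luciferase at 10 nM with luciferin and ATP substrate; 0% = DMSO and -100% = full luciferase inhibition by PTC124 control; nearly all actives have a fitted effect of over 70% in size.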 A digest of the protocol: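 Counter-screen for direct inhibition of the luciferase enzyme by approved-drug library compounds, run at 10 nM enzyme in 50 mM Tris acetate (final). Luminescence was read within 5 min of enzyme-buffer addition and normalized to PTC124 versus DMSO (0%).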

Assay [12] is described as follows: S16 Schwann cell viability assay (CellTiter-Glo assay) (AID 624031).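 Also: cellular ATP luminescence as a viability measure; plate controls were DMSO-treated cells for no effect and cell-free wells for full effect; nearly all actives have a fitted effect of over 70% in size.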 The procedure, abridged: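 This viability control uses native rat S16 Schwann cells grown in DMEM plus 10% FBS. After a 24 h compound treatment at 37 °C, CellTiter-Glo luminescence reports ATP content, scaled against DMSO-treated and cell-free wells.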
Assay [13] can be described thus: qHTS profiling for inhibitors of Plasmodium falciparum proliferation (AID 504749). Also: nearly all actives have a fitted effect of over 60% in size. Also: potency is read from the fitted curve at half-maximal effect.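 As to activity, negative = inhibition: 0% = DMSO vehicle and full inhibition = artemisinin control.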 The note with it: P. falciparum in erythrocytes, SYBR Green DNA, 72 h. A digest of the protocol:
(§1)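 Parasite proliferation within erythrocytes, 72 h exposure. Endpoint: SYBR Green I fluorescence after overnight lysis at room temperature. Controls: 0.29 uM artemisinin, DMSO.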

A further assay deals with C2A. The assay is described as above. Conditions: P. falciparum in erythrocytes, SYBR Green DNA, 72 h; series mostly up to 12.8 µM. A digest of the protocol:
as §1

The test system of the next assay is CP191. The assay is described as above. The note with it: P. falciparum in erythrocytes, SYBR Green DNA, 72 h; series mostly up to 12.8 µM. The procedure, abridged:
as §1

Another assay concerns CP256. The description is as above. Conditions: P. falciparum in erythrocytes, SYBR Green DNA, 72 h; series mostly up to 12.8 µM. The procedure, abridged: as §1
The subject of a further assay is CP262. The description is as above. The note with it: P. falciparum in erythrocytes, SYBR Green DNA, 72 h; series mostly up to 12.8 µM. A digest of the protocol: as §1
The test system of a further assay is CP268. The description is as above. The note with it: P. falciparum in erythrocytes, SYBR Green DNA, 72 h; series mostly up to 12.8 µM. The procedure, abridged:
as §1

For a further assay, the system named is JCK. The description is as above. Conditions: P. falciparum in erythrocytes, SYBR Green DNA, 72 h; series mostly up to 12.8 µM. The procedure, abridged:
as §1

For another assay, the system named is SC27B. The assay is described as above. The note with it: P. falciparum in erythrocytes, SYBR Green DNA, 72 h; series mostly up to 12.8 µM. A digest of the protocol:
as §1

The mark [14] stands for this setting: measured here: cell count channel max response.
[15] abbreviates: measured here: lipid channel max response.

The text below walks through data of PubChem BioAssay (NCATS).

Inconclusive results are not listed. The source made the active and inactive calls. Unless noted, calls follow the shape of the dose curve; as a rule, active = well fitted curve in the direction sought with a large enough effect; inconclusive = small, poorly fitted or top-dose-only effect, or another doubt; inactive = no such curve, though single readings can be large; an effect the other way counts as inactive or inconclusive.

Ubiquitin carboxyl-terminal hydrolase 1 (Homo sapiens), sequence (O94782 whole entry, looked up): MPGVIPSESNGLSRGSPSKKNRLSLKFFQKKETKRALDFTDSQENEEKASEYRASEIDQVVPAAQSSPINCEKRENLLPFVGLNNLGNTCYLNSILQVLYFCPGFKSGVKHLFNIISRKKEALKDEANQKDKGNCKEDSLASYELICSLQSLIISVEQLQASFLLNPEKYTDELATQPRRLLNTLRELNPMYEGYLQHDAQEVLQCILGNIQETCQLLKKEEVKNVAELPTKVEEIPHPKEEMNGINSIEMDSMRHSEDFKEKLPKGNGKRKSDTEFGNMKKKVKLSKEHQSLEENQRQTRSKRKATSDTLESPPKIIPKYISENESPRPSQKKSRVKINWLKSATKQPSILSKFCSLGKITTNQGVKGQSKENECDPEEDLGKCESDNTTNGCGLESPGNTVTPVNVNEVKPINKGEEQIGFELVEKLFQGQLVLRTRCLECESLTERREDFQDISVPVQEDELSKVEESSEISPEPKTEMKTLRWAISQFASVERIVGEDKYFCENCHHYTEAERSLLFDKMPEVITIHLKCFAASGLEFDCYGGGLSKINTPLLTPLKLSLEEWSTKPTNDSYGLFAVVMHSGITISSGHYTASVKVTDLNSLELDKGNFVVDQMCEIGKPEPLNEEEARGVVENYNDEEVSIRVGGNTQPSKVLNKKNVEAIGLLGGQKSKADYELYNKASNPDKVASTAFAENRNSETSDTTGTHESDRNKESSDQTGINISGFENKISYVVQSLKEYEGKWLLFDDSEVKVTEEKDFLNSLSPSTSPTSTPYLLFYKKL
Cytochrome P450 1A2 (Homo sapiens), sequence (P05177 whole entry, looked up): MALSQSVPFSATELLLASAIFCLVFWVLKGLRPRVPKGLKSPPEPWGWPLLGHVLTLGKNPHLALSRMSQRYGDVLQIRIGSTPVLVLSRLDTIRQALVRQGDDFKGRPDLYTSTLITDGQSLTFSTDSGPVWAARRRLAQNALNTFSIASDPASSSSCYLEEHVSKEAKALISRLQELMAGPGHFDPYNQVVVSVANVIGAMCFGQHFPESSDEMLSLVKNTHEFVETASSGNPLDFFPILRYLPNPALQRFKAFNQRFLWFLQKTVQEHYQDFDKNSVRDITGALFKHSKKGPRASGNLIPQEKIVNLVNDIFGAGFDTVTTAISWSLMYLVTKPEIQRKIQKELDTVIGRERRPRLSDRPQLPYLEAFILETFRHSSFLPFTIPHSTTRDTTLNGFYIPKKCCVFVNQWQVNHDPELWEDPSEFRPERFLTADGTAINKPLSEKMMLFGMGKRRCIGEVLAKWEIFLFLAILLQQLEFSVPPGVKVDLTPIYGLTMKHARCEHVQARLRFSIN
Luciferin 4-monooxygenase (Photinus pyralis), sequence (P08659 whole entry, looked up): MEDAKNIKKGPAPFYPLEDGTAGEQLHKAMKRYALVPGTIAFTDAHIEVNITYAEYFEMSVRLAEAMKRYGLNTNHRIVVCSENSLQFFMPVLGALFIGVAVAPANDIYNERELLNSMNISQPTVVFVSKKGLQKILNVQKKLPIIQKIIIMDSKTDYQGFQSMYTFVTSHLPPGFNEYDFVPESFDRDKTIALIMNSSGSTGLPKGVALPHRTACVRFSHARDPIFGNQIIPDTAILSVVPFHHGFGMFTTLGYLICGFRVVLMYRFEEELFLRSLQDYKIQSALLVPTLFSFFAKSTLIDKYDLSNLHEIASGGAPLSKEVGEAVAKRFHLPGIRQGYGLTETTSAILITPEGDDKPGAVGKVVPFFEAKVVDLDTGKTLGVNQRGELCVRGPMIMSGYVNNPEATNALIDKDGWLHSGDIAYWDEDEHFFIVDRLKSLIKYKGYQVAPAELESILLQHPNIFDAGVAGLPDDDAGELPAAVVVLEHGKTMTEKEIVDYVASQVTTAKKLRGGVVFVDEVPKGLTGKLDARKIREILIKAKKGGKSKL

With `C[C@@]12CC3CC(N)(C1)C[C@@](C)(C3)C2`, the call in [1], in [4] and in assay [8] was inactive. Further, the Potency result in [2], in assay [7] and in assay [10] was “inactive” in each case. For the same compound, the activity change, negative = inhibition in assay [3] is -7.73% (inactive); in [9] it was -4.9% (inactive). Besides, the Potency in [5] and in assay [6] was > 20.6 µM (inactive) in each case. In addition, the results for the max response in assay [9] (setting [14]) and in assay [9] (setting [15]) were -3.32% and -3.78%, respectively.
On to `COc1ccc(C[C@@](C)(N)C(=O)O)cc1OC`, for which the compound was called inactive in assay [1], in assay [4], in assay [8] and in assay [12]. The Potency result (in [2]; in assay [7]; in assay [10]; in [11]; with C2A; in the assay with CP191) was “inactive” in each case. Besides, the Potency result in the assay with CP256, in the assay with CP262, in the assay on CP268, in the assay with JCK and in the assay on SC27B was “inactive” in each case. The activity change, negative = inhibition is -8.96% (inactive) in assay [3] and -2.09% (inactive) in [9]. Moreover, the Potency in assay [5] and in [6] was > 20.6 µM (inactive) in each case. The max response was -10.3% in assay [9] (setting [14]) and -12.4% in [9] (setting [15]). The activity, negative = inhibition in [13] (at 12.8 µM (top of the series), parasite line A) is 3.21% (inactive); in assay [13] (at 12.8 µM (top of the series), parasite line B), -23.5% (inactive).
As for `COc1cc(N)c(Cl)cc1C(=O)N[C@H]1CCN(CCCOc2ccc(F)cc2)C[C@H]1OC`, the result in [1], in assay [4], in assay [8] and in assay [12] was inactive. For the same compound, the Potency result (in [2]; in [7]; in assay [10]; in assay [11]; with CP268; in the assay with JCK) was “inactive” throughout. The results for the activity change, negative = inhibition in [3] and in assay [9] were -12.4% (inactive) and 2.27% (inactive), respectively. The Potency in assay [5] is > 20.6 µM (inactive); in [6], > 20.6 µM (inactive); in assay [13] (parasite line A), 3.55 µM (active); with CP191, 2 µM (active); in the assay with CP256, 2.82 µM (active); in the assay on CP262, 3.61 µM (active). The max response in assay [9] (setting [14]) was -1.69%; in [9] (setting [15]) it was 0.873%.
`C[C@]1(OC(=O)/C=C\c2ccccc2)C[C@@H](O)[C@@]2(O)C=CO[C@@H](O[C@H]3O[C@@H](CO)[C@@H](O)[C@@H](O)[C@@H]3O)[C@H]21`: the outcome in [1], in assay [4] and in [8] was inactive. Further, the Potency result in assay [2], in [7] and in assay [10] was “inactive” in each case. Further, the activity change, negative = inhibition was -11% (inactive) in assay [3] and -2.22% (inactive) in assay [9]. Moreover, the Potency in assay [5] and in [6] was > 20.6 µM (inactive) throughout. In addition, the figures for the max response in [9] (setting [14]) and in assay [9] (setting [15]) were -15.8% and -17.4%, respectively.
Consider `CCOC(=O)[C@H](CCc1ccccc1)N[C@@H](C)C(=O)N1[C@H](C(=O)O)C[C@H]2CCC[C@@H]21`, for which the result in [1], in assay [4], in assay [8] and in assay [12] was inactive. Also, the Potency result (in [2]; in assay [7]; in [11]; in the assay on C2A; in the assay with CP191; with CP256) was “inactive” throughout. Moreover, the Potency entry with CP262, in the assay with CP268, with JCK and in the assay with SC27B was “inactive” in each case. In addition, the activity change, negative = inhibition is -18.7% (inactive) in [3] and -3.49% (inactive) in assay [9]. Also, the Potency in [5] and in [6] was > 20.6 µM (inactive) each time. Also, the results for the max response in assay [9] (setting [14]) and in [9] (setting [15]) were -8.48% and -7.94%, respectively. The activity, negative = inhibition is 14.3% (inactive) in assay [13] (at 28.7 µM (top of the series), parasite line A) and 4.68% (inactive) in assay [13] (at 28.7 µM (top of the series), parasite line B).
